Test results from PubChem BioAssay (NCATS).
A number with no mark means an inactive call. Inconclusive results are not listed. A call without a number means that no potency is given here. Activity calls are given as the source filed them. Unless noted, the call rests on the fitted dose curve; in most records, active means well fitted curve in the direction sought with a large enough effect; inconclusive means small, poorly fitted or top-dose-only effect, or another doubt; inactive means no such curve, though single readings can be large; an effect the other way counts as inactive or inconclusive.

What was measured:
[1] = biological target: Atrial natriuretic peptide receptor 2 (Homo sapiens) (UniProt P20594); assay: Natriuretic polypeptide receptor (hNpr2) antagonism - Pilot subtype selectivity assay (AID 1347050; calls by dose curve; further: potency means the concentration at half of the fitted maximal effect)
Sequence of Atrial natriuretic peptide receptor 2 (Homo sapiens) (P20594 whole entry, looked up): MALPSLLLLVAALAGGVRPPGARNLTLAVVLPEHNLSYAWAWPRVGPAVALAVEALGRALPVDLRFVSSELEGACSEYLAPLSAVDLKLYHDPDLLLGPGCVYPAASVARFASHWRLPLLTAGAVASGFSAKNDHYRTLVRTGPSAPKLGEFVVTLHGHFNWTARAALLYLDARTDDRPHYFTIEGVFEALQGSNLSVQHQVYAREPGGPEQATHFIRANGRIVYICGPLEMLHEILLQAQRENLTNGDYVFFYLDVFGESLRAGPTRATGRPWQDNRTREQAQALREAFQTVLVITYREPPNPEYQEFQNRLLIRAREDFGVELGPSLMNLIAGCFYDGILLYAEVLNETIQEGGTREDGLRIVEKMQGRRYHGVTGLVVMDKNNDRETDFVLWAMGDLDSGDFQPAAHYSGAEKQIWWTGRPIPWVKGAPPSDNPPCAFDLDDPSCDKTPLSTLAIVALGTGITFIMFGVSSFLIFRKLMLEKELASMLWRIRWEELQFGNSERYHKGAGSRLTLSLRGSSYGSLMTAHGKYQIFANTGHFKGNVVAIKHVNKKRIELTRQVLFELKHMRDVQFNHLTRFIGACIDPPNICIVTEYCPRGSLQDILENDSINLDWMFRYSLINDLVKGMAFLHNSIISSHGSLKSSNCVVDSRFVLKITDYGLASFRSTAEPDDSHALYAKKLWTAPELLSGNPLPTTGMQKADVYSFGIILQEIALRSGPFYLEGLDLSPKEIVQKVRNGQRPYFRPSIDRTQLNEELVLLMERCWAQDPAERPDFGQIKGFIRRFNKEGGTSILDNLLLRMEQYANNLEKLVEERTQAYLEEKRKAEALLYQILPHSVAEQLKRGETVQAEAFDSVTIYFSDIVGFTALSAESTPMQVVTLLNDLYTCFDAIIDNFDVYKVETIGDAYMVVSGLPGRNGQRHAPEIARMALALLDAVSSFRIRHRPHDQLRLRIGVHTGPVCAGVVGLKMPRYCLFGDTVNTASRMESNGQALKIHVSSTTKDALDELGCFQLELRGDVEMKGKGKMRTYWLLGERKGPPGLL
Summary of the method: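 cGMP-sensor HEK293/hNpr2 cells; 2% GloSensor reagent 2 h RT; compounds 30 min; baseline luminescence read; 1 nM hNppC agonist 20 min RT; final luminescence read by CCD camera. Antagonism = reduced post-agonist signal.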

[2] = biological target: T1, Tyrosine-protein phosphatase non-receptor type substrate 1 (Homo sapiens) + Leukocyte surface antigen CD47 (Homo sapiens) (UniProt P78324+Q08722); assay: CD47-SIRPalpha protein protein interaction - LANCE assay qHTS validation (AID 1347057; active means well fitted curve in the direction sought with a large enough effect in the signal ratio, with a control signal flat, not every such curve was filed as active; the % refers to the signal ratio; further: series mostly up to about 38 µM)
T1 sequence (P78324 whole entry, looked up): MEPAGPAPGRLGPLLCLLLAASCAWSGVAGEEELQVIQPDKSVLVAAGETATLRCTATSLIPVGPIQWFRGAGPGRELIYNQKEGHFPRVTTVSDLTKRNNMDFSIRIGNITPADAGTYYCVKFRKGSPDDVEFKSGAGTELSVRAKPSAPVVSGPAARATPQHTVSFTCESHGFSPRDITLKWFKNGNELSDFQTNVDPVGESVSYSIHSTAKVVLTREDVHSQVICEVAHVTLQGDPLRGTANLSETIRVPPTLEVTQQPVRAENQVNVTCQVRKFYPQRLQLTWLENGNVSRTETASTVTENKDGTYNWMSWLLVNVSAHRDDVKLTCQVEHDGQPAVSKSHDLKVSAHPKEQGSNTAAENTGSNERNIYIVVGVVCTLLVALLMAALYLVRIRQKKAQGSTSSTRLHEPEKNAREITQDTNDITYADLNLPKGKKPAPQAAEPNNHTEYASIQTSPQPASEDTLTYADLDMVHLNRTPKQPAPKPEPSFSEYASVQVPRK
T1 sequence (Q08722 whole entry, looked up): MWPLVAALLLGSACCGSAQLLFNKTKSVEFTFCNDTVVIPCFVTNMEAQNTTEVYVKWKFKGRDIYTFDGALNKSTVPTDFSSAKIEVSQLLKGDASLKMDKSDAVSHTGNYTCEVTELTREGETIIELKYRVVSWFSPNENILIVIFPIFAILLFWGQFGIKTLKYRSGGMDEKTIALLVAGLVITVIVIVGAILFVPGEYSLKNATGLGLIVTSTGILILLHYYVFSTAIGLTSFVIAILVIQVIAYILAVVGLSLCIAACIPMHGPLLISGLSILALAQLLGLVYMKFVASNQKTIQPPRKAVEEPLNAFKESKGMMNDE
Summary of the method: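 First, His-tagged CD47 and Eu-labelled anti-His antibody met the compound for 30 min; next, site-specifically biotinylated SIRPalpha was added for 30 min; finally streptavidin-APC was added before reading the TR-FRET ratio.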

[3] = biological target: T1, Tyrosine-protein phosphatase non-receptor type substrate 1 (Homo sapiens) + Leukocyte surface antigen CD47 (Homo sapiens); assay: CD47-SIRPalpha protein protein interaction - HTRF assay qHTS validation (AID 1347058; active means well fitted curve in the direction sought with a large enough effect in the signal ratio, not every such curve was filed as active; the % refers to the signal ratio; further: series mostly up to about 38 µM)
Summary of the method: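 TR-FRET read (Ch1/Ch2 ratio) of soluble extracellular CD47 and Avi-biotinylated SIRPalpha domains in PBS pH 7.4 with 0.05% IGEPAL; 7-point compound titration. Sequential 30 min room-temperature steps; non-biotinylated SIRPalpha as control inhibitor.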

[4] = biological target: T1, Tyrosine-protein phosphatase non-receptor type substrate 1 (Homo sapiens) + Leukocyte surface antigen CD47 (Homo sapiens); assay: CD47-SIRPalpha protein protein interaction - Alpha assay qHTS validation (AID 1347059);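 further: bead proximity luminescence from CD47 binding SIRPalpha after compound preincubation with SIRPalpha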
Summary of the method: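 Soluble extracellular domains: Avi-tag biotinylated SIRPalpha (25 nM) preincubated 30 min RT with compound, then 6His-CD47 (12.5 nM) 30 min; Ni-NTA acceptor and streptavidin donor beads (10 ug/mL) 30 min, AlphaScreen read. PBS pH 7.4, 0.05% IGEPAL.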

[5] = biological target: Parathyroid hormone/parathyroid hormone-related peptide receptor (Homo sapiens) (UniProt Q03431); assay: qHTS for PTHR1 Agonists: Optimization Screen against the NCGC LOPAC library (AID 1347079);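 further: GloSensor cAMP luminescence in HEK-293 GP2 cells expressing human PTHR1 with IBMX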
Sequence of Parathyroid hormone/parathyroid hormone-related peptide receptor (Homo sapiens) (Q03431 whole entry, looked up): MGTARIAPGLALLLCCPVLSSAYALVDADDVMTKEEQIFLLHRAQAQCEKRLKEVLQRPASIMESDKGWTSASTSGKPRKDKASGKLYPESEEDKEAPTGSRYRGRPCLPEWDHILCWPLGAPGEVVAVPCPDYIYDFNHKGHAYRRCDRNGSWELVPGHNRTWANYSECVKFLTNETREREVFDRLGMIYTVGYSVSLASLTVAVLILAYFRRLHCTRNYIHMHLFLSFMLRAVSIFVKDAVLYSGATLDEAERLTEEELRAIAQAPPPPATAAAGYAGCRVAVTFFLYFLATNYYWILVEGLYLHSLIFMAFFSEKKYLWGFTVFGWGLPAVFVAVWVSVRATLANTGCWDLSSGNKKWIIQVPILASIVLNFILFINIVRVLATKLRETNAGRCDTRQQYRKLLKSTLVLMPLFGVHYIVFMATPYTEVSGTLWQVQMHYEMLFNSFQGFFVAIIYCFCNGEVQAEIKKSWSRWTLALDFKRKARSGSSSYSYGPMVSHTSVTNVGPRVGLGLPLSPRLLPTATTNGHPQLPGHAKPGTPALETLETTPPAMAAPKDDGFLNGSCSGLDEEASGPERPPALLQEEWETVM
Summary of the method: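 Agonist readout: GloSensor cAMP luminescence, read after 15 min at room temperature. HEK-293-derived GP2 line carries PTHR1; compounds tested as a titration for 1 hr at 37C in presence of IBMX. M-PTH (1-15) served as control.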

[6] = qHTS of pediatric cancer cell lines to identify multiple opportunities for drug repurposing: Primary screen for TC32 cells (AID 1347089); further: nearly all actives have a fitted effect of over 60% in size; further: potency means the concentration at half of the fitted maximal effect
Summary of the method: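 Luminescent CellTiter-Glo read-out of metabolically active TC32 cells after 48 h compound exposure. Primary: MIPE 11-point, 0.78 nM–46 µM; NPC 8-point, 0.59 nM–46 µM. Confirmatory: 11-point dilutions.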

[7] = qHTS of pediatric cancer cell lines to identify multiple opportunities for drug repurposing: Primary screen for DAOY cells (AID 1347090); further: nearly all actives have a fitted effect of over 55% in size; further: potency means the concentration at half of the fitted maximal effect; on activity change, negative = cytotoxic: series mostly up to about 46 µM
Summary of the method: (§1)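 Eight- or eleven-point concentration series, 48 h treatment at 37 degrees C in growth media; readout CellTiter-Glo luminescence. Potency and efficacy were taken from the concentration-response curves.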

[8] = qHTS of pediatric cancer cell lines to identify multiple opportunities for drug repurposing: Primary screen for SJ-GBM2 cells (AID 1347091); further: potency means the concentration at half of the fitted maximal effect
Summary of the method: as §1

[9] = qHTS of pediatric cancer cell lines to identify multiple opportunities for drug repurposing: Primary screen for A673 cells (AID 1347092); further: nearly all actives have a fitted effect of over 45% in size; further: potency means the concentration at half of the fitted maximal effect
Summary of the method: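 A673 cells (500-1,000 cells/well in growth media) were pre-incubated 5 h at 37 degrees C, then exposed to compounds for 48 h. Viability was read as CellTiter-Glo luminescence; concentration-response curves came directly from the primary screen.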

[10] = NS1 protein of Zika virus - qHTS assay to identify small molecule inhibitors in human HEK 293 cells (AID 1347053); further: series mostly up to about 46 µM; nearly all actives have a fitted effect of over 55% in size
Summary of the method: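 HEK 293 cells, seeded 20 h at 37 C, were pretreated with compound 1 h, then infected with ZIKV MR766 (MOI = 0.5) for 24 h. NS1 was read by TR-FRET with two anti-NS1 antibodies, normalized to uninfected and infected wells.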

For `Cc1ccc(S(=O)(=O)NC(=O)NN2CCCCCC2)cc1`, the Potency [1] was “inactive”, the outcome [2] was “inactive” and the outcome [3] was “inactive”. For the same compound, the Potency [4] was “inactive”, the outcome [5] was “inactive” and the Potency [6] was “inactive”. The Potency [7] was “inactive”, the Potency [8] was “inactive” and the Potency [9] was “inactive”.
In the case of `O=C1CC2(CCCC2)CC(=O)N1CCCCN1CCN(c2ncccn2)CC1`, the Potency [1] is reported as “inactive”, the outcome [2] is reported as “inactive” and the outcome [3] is reported as “inactive”. For the same compound, the Potency [4] was “inactive”, the outcome [5] was “inactive” and the Potency [6] was “inactive”. The Potency [7] was “inactive”, the Potency [8] was “inactive” and the Potency [9] was “inactive”.
For `COCC(=O)O[C@]1(CCN(C)CCCc2nc3ccccc3[nH]2)CCc2cc(F)ccc2[C@@H]1C(C)C`, the outcome [10] was “inactive”, the outcome [2] was “inactive” and the outcome [3] was “inactive”. The Potency [4] was “inactive”, the outcome [5] was “inactive” and the Potency [7] was “inactive”.
With `NCCCNCCSP(=O)(O)O` the Potency [1] was “inactive”, the outcome [2] was “inactive” and the outcome [3] was “inactive”. For the same compound, the Potency [4] was “inactive”, the outcome [5] was “inactive” and the activity change, negative = cytotoxic [6] was 10.8% [at 9.17 µM]. It also gave an activity change, negative = cytotoxic [7] of 0.0744% [at 9.22 µM], an activity change, negative = cytotoxic [8] of 14.1% [at 9.22 µM] and an activity change, negative = cytotoxic [9] of 5.74% [at 9.22 µM].
For `C[n+]1cc2c3c(ccc2c2ccc4cc5c(cc4c21)OCO5)OCO3`, the Potency [1] was 2610 nM (active), the outcome [5] was “inactive” and the Potency [6] was 3250 nM (active). For the same compound, the Potency [7] was 2310 nM (active), the Potency [8] was 1160 nM (active) and the Potency [9] was 1160 nM (active).
In the case of `COC(=O)[C@H]1[C@H]2C[C@@H]3c4[nH]c5cc(OC)ccc5c4CCN3C[C@H]2C[C@@H](OC(=O)c2cc(OC)c(OC)c(OC)c2)[C@@H]1OC`, the Potency [1] is reported as “inactive”, the outcome [2] is reported as “inactive” and the outcome [5] is reported as “inactive”. For the same compound, the Potency [6] was “inactive” and the Potency [8] was “inactive”.
For `CCNC(=O)N1CCN(CCCC(c2ccc(F)cc2)c2ccc(F)cc2)CC1`, the outcome [10] was “inactive”, the outcome [2] was “inactive” and the outcome [3] was “inactive”. The Potency [4] was “inactive”, the outcome [5] was “inactive” and the Potency [6] was “inactive”. For the same compound, the Potency [8] was “inactive” and the Potency [9] was “inactive”.
For `CCn1ccnc1CC1COc2ccccc2O1` (stereo not given), the Potency [1] was “inactive”, the outcome [2] was “inactive” and the outcome [3] was “inactive”. For the same compound, the Potency [4] was “inactive”, the outcome [5] was “inactive” and the Potency [6] was “inactive”. For the same compound, the Potency [7] was “inactive”, the Potency [8] was “inactive” and the Potency [9] was “inactive”.
For `CCc1cccc(N(C)C(N)=Nc2cccc3ccccc23)c1`, the Potency [1] was “inactive”, the outcome [2] was “inactive” and the outcome [3] was “inactive”. For the same compound, the Potency [4] was “inactive”, the outcome [5] was “inactive” and the Potency [7] was “inactive”. The Potency [8] was “inactive”.
For `COC(=O)C1=C(C)NC(C)=C(C(=O)OCCN(C)Cc2ccccc2)C1c1cccc([N+](=O)[O-])c1` (stereo not given), the outcome [2] was “inactive”, the outcome [5] was “inactive” and the Potency [6] was “inactive”.
In the case of `COc1cc2c(cc1OC)-c1cc(=Nc3c(C)cc(C)cc3C)n(C)c(=O)n1CC2`, the Potency [1] is reported as “inactive”, the outcome [2] is reported as “inactive” and the Potency [8] is reported as 16800 nM (active).
With `CC(=O)Oc1cc(C(C)C)c(OCCN(C)C)cc1C` the Potency [1] was “inactive”, the outcome [5] was “inactive” and the Potency [6] was “inactive”. For the same compound, the Potency [7] was “inactive”, the Potency [8] was “inactive” and the Potency [9] was “inactive”.
